Source: PubChem BioAssay (National Center for Advancing Translational Sciences (NCATS))
In the library only some 4.3% were active in any assay of this set; here they are far more common.
GLP1R ag: qHTS of GLP-1 Receptor Agonists; HEK293 GLP-1R CRE-luciferase, luminescence, 4-6 h; cells express a hypersensitive GLP-1R form; Potency, µM (top dose mostly 45.6 µM), for inactives: at the top dose activation, actives largely listed as activators; 380,000 tested, 0.007% active; further: potency means the concentration at half of the fitted maximal effect; % of control where 0% means no effect
Target sequence (P43220 whole entry, looked up): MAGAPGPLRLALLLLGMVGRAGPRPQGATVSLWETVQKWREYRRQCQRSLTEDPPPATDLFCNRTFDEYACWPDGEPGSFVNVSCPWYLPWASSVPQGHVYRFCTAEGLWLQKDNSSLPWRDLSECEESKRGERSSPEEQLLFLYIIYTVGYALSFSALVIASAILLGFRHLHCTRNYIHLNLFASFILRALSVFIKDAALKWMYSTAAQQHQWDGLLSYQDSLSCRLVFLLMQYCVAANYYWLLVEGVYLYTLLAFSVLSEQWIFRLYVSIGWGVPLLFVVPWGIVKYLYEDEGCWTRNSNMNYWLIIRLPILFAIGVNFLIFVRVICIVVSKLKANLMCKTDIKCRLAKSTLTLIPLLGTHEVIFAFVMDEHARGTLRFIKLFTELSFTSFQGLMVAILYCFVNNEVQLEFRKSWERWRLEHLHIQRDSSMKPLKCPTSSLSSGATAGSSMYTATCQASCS
GLP1R inv ag: qHTS of GLP-1 Receptor Inverse Agonists (Inhibition Mode); Glucagon-like peptide 1 receptor (Homo sapiens), P43220; Potency, µM (doses to about 38.3 µM), for the others: at the highest dose activity change, negative = inhibition, hits mostly inhibitors; 410,000 tested, 1.6% active; HEK293 GLP-1R CRE-luciferase, luminescence, 24 h; GLP-1R form is constitutively active; further: potency means the concentration at half of the fitted maximal effect; on the % scale 0 is the no-effect control and ±100 the full control effect; nearly all actives have a fitted effect of over 55% in size
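Readout was luciferase luminescence, measured 12 min after detection reagent at room temperature. Beforehand, GLP-1R reporter HEK293 cells had sat 12 h, then received compounds for 24 hr at 37 deg C.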
DRD3 antagonist: qHTS of D3 Dopamine Receptor Antagonist: qHTS; D3R cells, DiscoveRx beta-arrestin luminescence, antagonist mode; hits give low values; max response, negative = inhibition, %; 360,000 tested, 2.5% active; AID 652054, 2013; in the data active means max response below about -50%; inconclusive means no clear call, values can overlap the other calls; further: on the % scale 0 is the no-effect control and ±100 the full control effect
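Cells expressing the human receptor were seeded at 1500 cells/well, incubated overnight at 37 degrees C in 5% CO2, then exposed to library compounds with dopamine controls for 90 minutes at 37 degrees C before luminescent detection.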
DRD3 agonist: qHTS of D3 Dopamine Receptor Agonist: qHTS; max activation, %; D(3) dopamine receptor (Homo sapiens), P35462; 410,000 tested, 0.58% active; D3R DiscoveRx beta-arrestin cells, luminescence, 90 min; in the data active means max activation above about 30%; further: 0% is about no effect
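Agonist-mode cell screen: cells plated at 1500/well and incubated overnight at 37 °C, then exposed to library compounds for 90 min at 37 °C. Detection reagent was added for 30–60 min at room temperature, and luminescence was read.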
Active calls of the source: *; u = inconclusive; x = not tested or not shown. Unless noted, the call rests on the fitted dose curve; in most records, active means well fitted curve in the direction sought with a large enough effect; inconclusive means small, poorly fitted or top-dose-only effect, or another doubt; inactive means no such curve, though single readings can be large; an effect the other way counts as inactive or inconclusive.

SMILES | GLP1R ag | GLP1R inv ag | DRD3 antagonist | DRD3 agonist
COc1ccc(OC)c(CNc2nc3ccccc3n2CCN2CCCCC2)c1 | 9% | -10% | u | -46
Cc1ccc(-c2cnc3c(Nc4cccc(OC(F)(F)C(F)F)c4)nccn23)cc1 | 2% | u | 20 | 1
CC(=O)Nc1ccc(S(=O)(=O)Nc2cc(C)on2)cc1 | -2% | x | x | 3
O=C(CSc1c2c(nc3cc(Cl)ccc13)CCCC2)NCCN1CCOCC1 | 17% | 35% | -17 | -2
NC(=S)N/N=C/c1ccc2ccccc2c1 | -1% | 5.6µM* | u | -2
Cc1ccc(NC(=O)CN(Cc2ccccc2)S(=O)(=O)c2ccc3nc(C)sc3c2)c(C)c1 | x | -25% | x | 9
CCOc1ccc2nc(NS(=O)(=O)Cc3ccccc3)sc2c1 | 4% | 10µM* | u | -2
CCCCC(=O)Nc1nc2ccc3nc(C)sc3c2s1 | 7% | 29% | -80* | -5
O=C(C(O)c1ccc(Br)cc1)N1CCC(Nc2ccc3[nH]ncc3c2)CC1 (centres undefined) | 6% | -20% | -81* | -7
c1ccc(N2CCN(c3nc(NCc4ccco4)c4ccccc4n3)CC2)cc1 | -4% | 7.1µM* | -21 | -17
Cc1cc(C)cc(OCC(O)CN2CCN(Cc3ccc4c(c3)OCO4)CC2)c1 (centres undefined) | -1% | 2.2µM* | -20 | -3
Cc1nc2c(C(=O)N3CCCCC3)cnn2c(C)c1Cc1ccccc1F | 11% | -24% | -4 | -19
O=C(Oc1cccc2cccnc12)c1cccc(N2C(=O)C3C4CCC(C4)C3C2=O)c1 (centres undefined) | 1% | 2.8µM* | -88* | -11
CCOC(=O)c1cn2nc(N3CCCC3)ccc2n1 | -30% | 5.6µM* | -5 | 5
Cc1ccc(S(=O)(=O)c2nc(-c3ccccc3)oc2SCC(=O)NC2CCCCC2)cc1 | x | 12% | x | 64*
COc1ccc(N=C2C(=O)N3c4c(cccc42)C(C)=CC3(C)C)cc1 | 1% | -11% | -50* | -28
CCOC(=O)N1CCN(C2=C(NS(=O)(=O)c3ccc(C)cc3)C(=O)c3ccccc3C2=O)CC1 | 3% | u | u | -5
COc1ccsc1C(=O)N1CCN(Cc2ccc3c(c2)OCO3)CC1 | 4% | 2% | -63* | -2
Cc1c(-c2nc(-c3ccc4c(c3)OCO4)no2)nnn1-c1ccc(C(C)C)cc1 | x | 16% | x | -5
CCc1ccc(C(O)(CC(C)C)C(CN2CCOCC2)c2ccccc2)cc1 (centres undefined) | -7% | u | -9 | -1
COc1ccc(C(=O)/C=C/c2cn(CC(O)CN3CCc4ccccc43)c3ccccc23)cc1 (centres undefined) | -7% | u | x | 22
Cc1c(C(=O)N(C)C)sc(NC(=O)c2cc([N+](=O)[O-])cc([N+](=O)[O-])c2)c1C#N | -5% | 9% | -91* | -3
CCOc1ccccc1CNS(=O)(=O)c1cnc(N)nc1 | x | 10% | x | 14
Cc1ccc(N(C)S(=O)(=O)c2cccc(C(=O)Nc3nc4ccccc4[nH]3)c2)cc1 | -5% | u | 34 | 42*
CCOc1ccc2oc(C(=O)N3CCCN(C)CC3)c(C)c2c1 | -1% | u | 3 | -9
SMILES | GLP1R ag | GLP1R inv ag | DRD3 antagonist | DRD3 agonist
O=C(CO)[C@@H](O)[C@H](O)[C@@H](O)C(=O)O | x | x | x | 7
COCCCNC(=O)C1CCCN(S(C)(=O)=O)C1 (centres undefined) | 4% | 12% | 0 | -16
CN1C(=O)/C(=C/c2cccc(Cl)c2)Sc2ccc(C(=O)N3CCCC3)cc21 | -5% | 11% | 23 | 39*
O=c1oc(-c2ccccc2)nc2c1cnn2-c1ccccc1 | -11% | -5% | 8 | -14
CCCCSc1nnc2c(n1)OC(c1ccc(Br)s1)N(C(C)=O)c1ccccc1-2 (centres undefined) | x | u | x | 4
O=C(CCN1CCN2CCCC2C1)N1c2ccccc2Sc2ccc(Cl)cc21 (centres undefined) | -1% | u | -54* | -16
COC(=O)c1[nH]c2ccc(Br)cc2c1NC(=O)CN1CCCc2ccccc21 | -11% | 10µM* | 6 | -1
Cc1ccccc1C(=O)Nc1cc(-c2cc(C(C)(C)C)oc2C)nn1C | 23% | 10µM* | 14 | -9
CCn1nc(-c2ccccc2)c(-c2ccccc2)c(C(=O)Nc2ccccc2C#N)c1=O | x | -11% | x | 13
Cc1ccc(C)c(NC(=O)c2nnn(CC(=O)Nc3cccc(C)c3C)c2N)c1 | x | -2% | x | 40*
CCN(CC)CCCNC(=O)C1CCN(S(=O)(=O)CC)CC1 | x | 7% | x | -3
C[C@H](NC(=O)c1ccccc1Cl)C(=O)OCC(=O)NNC(=O)c1cccs1 | 1% | 4% | -55* | -15
CCC(C)C1NC(=O)C(Cc2ccc(O)cc2)NC(=O)C(N)CSSCC(C(=O)N2CCCC2C(=O)NC(CC(C)C)C(=O)NCC(N)=O)NC(=O)C(CC(N)=O)NC(=O)C(CCC(N)=O)NC1=O (centres undefined) | 4% | x | x | x
Cn1cc(CN2CCC(O)CC2)c(-c2ccc(Oc3ccccc3)cc2)n1 | 4% | u | -14 | 1
Cc1ccc2[nH]c(-c3ccccc3)c(CN3CCN(C)CC3)c(=O)c2c1 | 10% | 0% | -76* | -8
Cc1noc(NS(=O)(=O)c2ccc(NC(=O)c3ccc(Br)cc3)cc2)c1C | x | 9% | x | 3
COC(=O)Cc1ccc(NC(=S)N2CCN(c3cccc(O)c3)CC2)cc1 | -3% | -29% | 1 | 32*
Cc1ccc(Cn2c(CCNC(=O)c3cccc(C)c3)nc3ccccc32)cc1 | x | u | x | -13
CCCSCCCNC(=O)C1CCN(c2nn3cc(-c4ccc(F)cc4)nc3s2)CC1 | x | 5% | x | 7
O=C(NCCN1CCN(c2ccccc2)CC1)C1CCN(S(=O)(=O)N2CCOCC2)CC1 | 9% | -19% | -4 | 63*
Cc1ccc(Cl)cc1N1CCN(C(=O)c2ccc(CS(=O)Cc3ccc(Cl)cc3)o2)CC1 (centres undefined) | -5% | 8.9µM* | 14 | 4
COc1cccc(N=Nc2ccc3cccnc3c2O)c1 | -6% | u | -139* | -21
NCCSc1c(-c2ccc(F)cc2)[nH]c2ccccc12 | -6% | 10µM* | -19 | -11
Cc1cc2nccc(-c3cccnc3)n2n1 | 6% | 16% | 5 | 3
